According to paper PMC7862700, “An all-to-all approach to the identification of sequence-specific readers for epigenetic DNA modifications on cytosine”:

Experiments:
Assay in all cases: DAPPL (digital affinity profiling via proximity ligation, sequencing); 10 mM Tris-HCl pH 7.5, 50 mM NaCl, 1 mM DTT, 4% glycerol, room temperature, 30 min; GST-TFs on glutathione beads, 16-mer random dsDNA library, 0.1% formaldehyde crosslink after washing; high values mean tight binding
Conditions in all cases: protein: recombinant; tags: N-terminal GST; dsDNA, one strand shown
FLI1 = biological target: T1, FLI1 (Homo sapiens, UniProt Q01543 1-452)
T1 sequence: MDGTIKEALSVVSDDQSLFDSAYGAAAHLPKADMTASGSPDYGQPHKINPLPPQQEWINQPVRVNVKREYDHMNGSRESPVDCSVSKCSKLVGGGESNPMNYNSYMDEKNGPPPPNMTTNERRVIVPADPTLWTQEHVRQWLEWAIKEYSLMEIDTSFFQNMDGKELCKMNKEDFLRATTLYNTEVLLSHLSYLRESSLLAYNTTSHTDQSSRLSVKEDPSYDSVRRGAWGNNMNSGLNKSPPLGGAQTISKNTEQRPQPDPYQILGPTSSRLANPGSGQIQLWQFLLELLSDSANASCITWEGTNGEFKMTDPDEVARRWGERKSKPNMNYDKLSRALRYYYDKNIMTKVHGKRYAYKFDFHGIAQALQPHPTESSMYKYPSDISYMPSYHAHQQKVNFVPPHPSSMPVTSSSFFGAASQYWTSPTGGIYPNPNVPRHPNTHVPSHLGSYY
In short: (§1)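 Sequencing on an Illumina NextSeq500 followed washing, crosslinking with 0.1% formaldehyde, proximity ligation (BsaI/T4 ligase, 1 h, 37 °C) and PCR amplification of pools that had been incubated for 30 min at room temperature with 200 nmole of a random double-stranded 16-mer DNA library in Tris/NaCl/DTT/glycerol buffer. Each pool held DNA-barcoded human transcription factors, expressed in yeast as GST fusions and captured on glutathione beads, plus a tag-only sample. Binding signal is a hexamer's read frequency for a factor divided by its frequency in the tag-only sample.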

ELK1 = biological target: T2, ELK1 (Homo sapiens, UniProt P19419 1-428)
T2 sequence: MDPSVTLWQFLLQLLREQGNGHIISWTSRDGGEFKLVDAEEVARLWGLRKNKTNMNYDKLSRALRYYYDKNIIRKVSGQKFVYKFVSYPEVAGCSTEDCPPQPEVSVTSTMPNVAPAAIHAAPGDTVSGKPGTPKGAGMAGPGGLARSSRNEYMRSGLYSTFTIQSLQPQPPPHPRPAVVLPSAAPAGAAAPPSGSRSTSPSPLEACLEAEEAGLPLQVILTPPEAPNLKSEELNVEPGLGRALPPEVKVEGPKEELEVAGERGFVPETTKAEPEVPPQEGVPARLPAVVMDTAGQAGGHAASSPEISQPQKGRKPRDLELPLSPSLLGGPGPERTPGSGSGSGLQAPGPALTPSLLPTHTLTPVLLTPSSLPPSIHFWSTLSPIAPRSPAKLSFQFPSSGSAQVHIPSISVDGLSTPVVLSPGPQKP
In short: as §1

GABPA = biological target: T3, GABPA (Homo sapiens, UniProt Q06546 1-454)
T3 sequence: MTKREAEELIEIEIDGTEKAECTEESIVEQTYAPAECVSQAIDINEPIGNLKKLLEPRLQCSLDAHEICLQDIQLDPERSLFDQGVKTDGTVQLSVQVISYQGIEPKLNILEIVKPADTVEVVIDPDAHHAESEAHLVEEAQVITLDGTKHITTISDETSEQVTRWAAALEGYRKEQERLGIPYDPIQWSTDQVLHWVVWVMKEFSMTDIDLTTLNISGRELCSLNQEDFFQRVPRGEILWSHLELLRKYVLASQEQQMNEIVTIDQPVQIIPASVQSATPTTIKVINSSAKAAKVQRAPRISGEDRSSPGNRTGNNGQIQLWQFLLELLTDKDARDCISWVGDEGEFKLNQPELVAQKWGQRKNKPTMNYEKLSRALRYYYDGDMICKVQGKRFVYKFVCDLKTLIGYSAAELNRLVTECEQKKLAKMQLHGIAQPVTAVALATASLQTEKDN
In short: as §1

ERG = biological target: T4, ERG (Homo sapiens, UniProt P11308 1-479)
T4 sequence: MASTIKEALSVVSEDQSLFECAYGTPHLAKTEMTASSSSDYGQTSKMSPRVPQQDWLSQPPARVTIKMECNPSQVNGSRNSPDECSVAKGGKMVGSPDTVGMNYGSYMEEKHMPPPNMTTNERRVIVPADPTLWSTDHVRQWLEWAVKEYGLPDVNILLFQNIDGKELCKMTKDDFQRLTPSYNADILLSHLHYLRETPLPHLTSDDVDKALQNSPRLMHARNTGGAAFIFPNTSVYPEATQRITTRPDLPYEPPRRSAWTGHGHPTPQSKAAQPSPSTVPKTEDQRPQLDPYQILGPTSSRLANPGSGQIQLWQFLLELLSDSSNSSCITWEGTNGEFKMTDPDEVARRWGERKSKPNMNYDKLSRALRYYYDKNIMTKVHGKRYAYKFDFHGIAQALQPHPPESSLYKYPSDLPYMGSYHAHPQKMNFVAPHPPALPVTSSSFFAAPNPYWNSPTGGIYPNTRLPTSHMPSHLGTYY
In short: as §1

ELF1 = ELF1 (Homo sapiens, UniProt P32519 1-619)
Sequence of ELF1 (P32519 whole entry): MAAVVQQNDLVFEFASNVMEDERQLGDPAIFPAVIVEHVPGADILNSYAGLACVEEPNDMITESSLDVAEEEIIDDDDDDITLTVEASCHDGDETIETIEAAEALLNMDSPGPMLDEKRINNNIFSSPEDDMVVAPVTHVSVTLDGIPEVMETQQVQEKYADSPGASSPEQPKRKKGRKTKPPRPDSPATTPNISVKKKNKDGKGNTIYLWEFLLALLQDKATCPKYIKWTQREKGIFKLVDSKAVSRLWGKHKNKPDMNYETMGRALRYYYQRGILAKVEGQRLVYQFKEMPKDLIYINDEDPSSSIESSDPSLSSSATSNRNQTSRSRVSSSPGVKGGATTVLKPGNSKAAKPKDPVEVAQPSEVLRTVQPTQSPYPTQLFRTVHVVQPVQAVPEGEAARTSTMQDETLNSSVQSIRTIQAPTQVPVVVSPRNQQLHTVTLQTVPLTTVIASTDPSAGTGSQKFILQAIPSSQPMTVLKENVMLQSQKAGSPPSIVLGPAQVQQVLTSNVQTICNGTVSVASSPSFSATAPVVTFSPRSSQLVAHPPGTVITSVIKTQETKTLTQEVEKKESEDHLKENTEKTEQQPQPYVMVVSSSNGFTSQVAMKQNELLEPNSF
In short: as §1

EHF = biological target: T5, EHF (Homo sapiens, UniProt Q9NZC4 1-300)
T5 sequence: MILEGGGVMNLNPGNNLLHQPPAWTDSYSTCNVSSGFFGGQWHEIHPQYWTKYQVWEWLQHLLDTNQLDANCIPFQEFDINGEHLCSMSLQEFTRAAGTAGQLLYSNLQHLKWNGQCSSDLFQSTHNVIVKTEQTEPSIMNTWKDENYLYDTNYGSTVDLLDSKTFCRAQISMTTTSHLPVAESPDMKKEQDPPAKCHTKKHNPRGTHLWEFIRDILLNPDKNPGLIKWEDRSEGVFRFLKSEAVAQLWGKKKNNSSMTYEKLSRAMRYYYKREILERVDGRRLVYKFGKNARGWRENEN
In short: as §1

SPI1 = SPI1 (Homo sapiens, UniProt P17947 1-270)
In short: as §1

SPIB = SPIB (Homo sapiens, UniProt Q01892 1-262)
Sequence of SPIB (Q01892 whole entry): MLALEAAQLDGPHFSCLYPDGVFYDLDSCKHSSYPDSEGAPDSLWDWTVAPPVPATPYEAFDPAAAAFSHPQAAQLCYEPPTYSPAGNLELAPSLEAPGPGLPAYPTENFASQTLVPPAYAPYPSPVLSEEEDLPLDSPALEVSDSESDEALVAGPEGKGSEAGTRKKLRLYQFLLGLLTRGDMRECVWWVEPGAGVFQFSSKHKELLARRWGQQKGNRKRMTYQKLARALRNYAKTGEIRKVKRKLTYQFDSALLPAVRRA
In short: as §1

ELK3 = biological target: T6, ELK3 (Homo sapiens, UniProt P41970 1-407)
T6 sequence: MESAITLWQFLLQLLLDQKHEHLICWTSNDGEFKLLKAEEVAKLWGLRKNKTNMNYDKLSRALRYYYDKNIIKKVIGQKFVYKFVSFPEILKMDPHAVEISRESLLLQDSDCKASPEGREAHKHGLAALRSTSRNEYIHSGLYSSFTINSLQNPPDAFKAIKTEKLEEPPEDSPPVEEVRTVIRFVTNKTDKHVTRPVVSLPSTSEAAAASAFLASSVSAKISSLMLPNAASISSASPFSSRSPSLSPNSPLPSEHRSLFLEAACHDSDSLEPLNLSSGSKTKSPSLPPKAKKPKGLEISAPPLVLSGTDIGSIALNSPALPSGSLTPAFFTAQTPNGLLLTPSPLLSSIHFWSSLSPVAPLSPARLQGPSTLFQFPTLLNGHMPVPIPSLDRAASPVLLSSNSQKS
In short: as §1

FEV = biological target: T7, FEV (Homo sapiens, UniProt Q99581 1-238)
T7 sequence: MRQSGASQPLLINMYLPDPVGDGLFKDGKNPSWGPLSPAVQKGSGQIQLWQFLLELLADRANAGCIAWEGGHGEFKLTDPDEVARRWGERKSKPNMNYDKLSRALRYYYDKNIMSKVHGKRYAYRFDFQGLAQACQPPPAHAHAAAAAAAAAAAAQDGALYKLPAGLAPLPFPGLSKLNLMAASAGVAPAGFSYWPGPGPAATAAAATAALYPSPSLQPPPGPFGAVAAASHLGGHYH
In short: as §1

ETV5 = ETV5 (Homo sapiens, UniProt P41161 1-510)
Sequence of ETV5 (P41161 whole entry): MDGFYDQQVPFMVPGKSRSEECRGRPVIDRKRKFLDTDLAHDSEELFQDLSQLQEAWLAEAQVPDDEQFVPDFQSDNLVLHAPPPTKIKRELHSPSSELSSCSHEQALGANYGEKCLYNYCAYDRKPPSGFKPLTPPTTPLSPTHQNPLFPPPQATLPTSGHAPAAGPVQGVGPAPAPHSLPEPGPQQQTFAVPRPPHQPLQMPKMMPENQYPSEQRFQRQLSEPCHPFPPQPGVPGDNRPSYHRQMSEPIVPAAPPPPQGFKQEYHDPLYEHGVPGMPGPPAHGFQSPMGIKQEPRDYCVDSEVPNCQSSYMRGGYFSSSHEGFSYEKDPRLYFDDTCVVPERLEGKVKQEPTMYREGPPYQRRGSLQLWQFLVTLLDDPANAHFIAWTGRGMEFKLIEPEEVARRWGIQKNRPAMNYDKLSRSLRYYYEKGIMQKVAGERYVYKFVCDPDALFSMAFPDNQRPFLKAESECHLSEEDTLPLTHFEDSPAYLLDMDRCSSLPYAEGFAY
In short: as §1

SPIC = biological target: T8, SPIC (Homo sapiens, UniProt Q8N5J4 1-248)
T8 sequence: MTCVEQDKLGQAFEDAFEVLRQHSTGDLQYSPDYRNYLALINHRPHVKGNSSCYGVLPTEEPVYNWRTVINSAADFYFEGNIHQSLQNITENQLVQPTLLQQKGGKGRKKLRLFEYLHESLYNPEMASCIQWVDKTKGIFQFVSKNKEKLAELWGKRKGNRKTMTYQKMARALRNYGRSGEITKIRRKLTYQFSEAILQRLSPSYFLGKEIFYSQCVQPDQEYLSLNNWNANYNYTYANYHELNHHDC
In short: as §1

ELF4 = ELF4 (Homo sapiens, UniProt Q99607 1-663)
Sequence of ELF4 (Q99607 whole entry): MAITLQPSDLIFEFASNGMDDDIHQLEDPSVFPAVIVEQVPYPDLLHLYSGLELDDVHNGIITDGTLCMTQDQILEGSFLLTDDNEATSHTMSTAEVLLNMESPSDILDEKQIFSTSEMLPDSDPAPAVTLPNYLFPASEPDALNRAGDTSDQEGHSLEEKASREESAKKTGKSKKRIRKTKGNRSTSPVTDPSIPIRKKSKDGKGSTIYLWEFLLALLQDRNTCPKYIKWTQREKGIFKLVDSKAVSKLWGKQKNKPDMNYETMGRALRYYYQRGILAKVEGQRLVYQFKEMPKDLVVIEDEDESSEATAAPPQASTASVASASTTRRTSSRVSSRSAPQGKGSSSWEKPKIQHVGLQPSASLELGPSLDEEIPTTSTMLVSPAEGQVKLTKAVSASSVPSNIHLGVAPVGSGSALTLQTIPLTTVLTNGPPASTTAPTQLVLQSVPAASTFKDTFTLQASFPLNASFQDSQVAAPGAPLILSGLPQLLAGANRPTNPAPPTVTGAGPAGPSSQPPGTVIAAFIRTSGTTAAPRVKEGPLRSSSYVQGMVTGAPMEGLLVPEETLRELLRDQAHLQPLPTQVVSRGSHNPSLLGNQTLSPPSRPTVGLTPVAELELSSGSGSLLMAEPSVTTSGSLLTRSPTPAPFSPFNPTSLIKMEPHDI
In short: as §1

ELK4 = biological target: T9, ELK4 (Homo sapiens, UniProt P28324-2 1-405)
T9 sequence: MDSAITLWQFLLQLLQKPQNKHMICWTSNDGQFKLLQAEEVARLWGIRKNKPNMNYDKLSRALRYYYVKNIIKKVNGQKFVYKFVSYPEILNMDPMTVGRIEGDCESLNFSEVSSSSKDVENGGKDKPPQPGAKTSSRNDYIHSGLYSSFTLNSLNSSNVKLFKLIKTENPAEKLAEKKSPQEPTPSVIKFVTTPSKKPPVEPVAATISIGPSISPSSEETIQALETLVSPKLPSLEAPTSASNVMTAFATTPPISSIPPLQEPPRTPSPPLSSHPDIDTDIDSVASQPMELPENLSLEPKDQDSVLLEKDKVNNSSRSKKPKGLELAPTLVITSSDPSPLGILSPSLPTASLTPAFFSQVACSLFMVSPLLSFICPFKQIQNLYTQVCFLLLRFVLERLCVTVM
In short: as §1

ETV2 = biological target: T10, ETV2 (Homo sapiens, UniProt O00321 1-342)
T10 sequence: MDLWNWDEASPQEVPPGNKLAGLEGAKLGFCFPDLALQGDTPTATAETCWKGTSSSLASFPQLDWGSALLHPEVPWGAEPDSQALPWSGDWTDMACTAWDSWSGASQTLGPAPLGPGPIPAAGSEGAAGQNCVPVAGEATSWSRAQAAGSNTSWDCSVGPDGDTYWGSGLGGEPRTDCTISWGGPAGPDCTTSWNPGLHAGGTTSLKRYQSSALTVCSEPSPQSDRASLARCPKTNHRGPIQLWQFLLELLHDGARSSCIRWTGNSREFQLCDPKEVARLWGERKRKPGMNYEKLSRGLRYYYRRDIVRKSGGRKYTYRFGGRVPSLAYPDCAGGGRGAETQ
In short: as §1

ELF3 = biological target: T11, ELF3 (Homo sapiens, UniProt P78545 1-371)
T11 sequence: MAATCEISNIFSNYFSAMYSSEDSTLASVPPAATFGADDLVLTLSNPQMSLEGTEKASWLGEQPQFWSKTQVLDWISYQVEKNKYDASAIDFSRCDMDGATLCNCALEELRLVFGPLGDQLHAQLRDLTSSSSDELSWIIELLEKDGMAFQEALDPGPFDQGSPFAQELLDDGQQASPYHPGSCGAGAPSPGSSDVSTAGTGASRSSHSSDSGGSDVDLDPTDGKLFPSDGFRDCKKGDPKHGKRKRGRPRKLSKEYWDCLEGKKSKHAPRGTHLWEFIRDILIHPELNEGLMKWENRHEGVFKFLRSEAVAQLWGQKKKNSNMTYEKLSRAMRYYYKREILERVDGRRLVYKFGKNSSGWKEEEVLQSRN
In short: as §1

ETV1 = ETV1 (Homo sapiens, UniProt P50549 1-477)
Sequence of ETV1 (P50549 whole entry): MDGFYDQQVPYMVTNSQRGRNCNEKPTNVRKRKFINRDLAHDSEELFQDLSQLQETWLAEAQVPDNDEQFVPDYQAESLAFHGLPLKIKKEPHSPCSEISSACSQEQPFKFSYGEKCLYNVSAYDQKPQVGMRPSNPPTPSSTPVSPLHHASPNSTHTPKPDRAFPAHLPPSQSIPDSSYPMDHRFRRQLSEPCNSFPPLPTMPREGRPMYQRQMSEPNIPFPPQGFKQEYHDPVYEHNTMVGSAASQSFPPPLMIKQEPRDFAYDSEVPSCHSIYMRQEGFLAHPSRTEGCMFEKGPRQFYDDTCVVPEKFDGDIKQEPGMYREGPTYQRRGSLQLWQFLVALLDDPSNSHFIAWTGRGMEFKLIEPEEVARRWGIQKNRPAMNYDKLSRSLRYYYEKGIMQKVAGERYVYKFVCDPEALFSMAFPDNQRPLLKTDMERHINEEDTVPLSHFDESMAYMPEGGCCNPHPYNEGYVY
In short: as §1

Row | Sequence | binding signal (FLI1) | binding signal (ELK1) | binding signal (GABPA) | binding signal (ERG) | binding signal (ELF1) | binding signal (EHF) | binding signal (SPI1) | binding signal (SPIB) | binding signal (ELK3) | binding signal (FEV) | binding signal (ETV5) | binding signal (SPIC) | binding signal (ELF4) | binding signal (ELK4) | binding signal (ETV2) | binding signal (ELF3) | binding signal (ETV1)
1 | GCACAT | 1.16 fold enrichment (6-mer frequency, TF over GST control) | 1.05 fold enrichment (6-mer frequency, TF over GST control) | 1.16 fold enrichment (6-mer frequency, TF over GST control) | 1.2 fold enrichment (6-mer frequency, TF over GST control) | 1.1 fold enrichment (6-mer frequency, TF over GST control) | 1.14 fold enrichment (6-mer frequency, TF over GST control) | 1.14 fold enrichment (6-mer frequency, TF over GST control) | 1.08 fold enrichment (6-mer frequency, TF over GST control) | 1.17 fold enrichment (6-mer frequency, TF over GST control) | 1.23 fold enrichment (6-mer frequency, TF over GST control) | 1.2 fold enrichment (6-mer frequency, TF over GST control) | 1.14 fold enrichment (6-mer frequency, TF over GST control) | 1.12 fold enrichment (6-mer frequency, TF over GST control) | 1.06 fold enrichment (6-mer frequency, TF over GST control) | 1.09 fold enrichment (6-mer frequency, TF over GST control) | 1.11 fold enrichment (6-mer frequency, TF over GST control) | 1.1 fold enrichment (6-mer frequency, TF over GST control)
2 | GCTACC | 1.18 fold enrichment (6-mer frequency, TF over GST control) | 1.27 fold enrichment (6-mer frequency, TF over GST control) | 1.25 fold enrichment (6-mer frequency, TF over GST control) | 1.26 fold enrichment (6-mer frequency, TF over GST control) | 1.29 fold enrichment (6-mer frequency, TF over GST control) | 1.09 fold enrichment (6-mer frequency, TF over GST control) | 1.11 fold enrichment (6-mer frequency, TF over GST control) | 1.28 fold enrichment (6-mer frequency, TF over GST control) | 1.39 fold enrichment (6-mer frequency, TF over GST control) | 1.18 fold enrichment (6-mer frequency, TF over GST control) | 1.17 fold enrichment (6-mer frequency, TF over GST control) | 1.23 fold enrichment (6-mer frequency, TF over GST control) | 1.24 fold enrichment (6-mer frequency, TF over GST control) | 1.04 fold enrichment (6-mer frequency, TF over GST control) | 1.08 fold enrichment (6-mer frequency, TF over GST control) | 1.1 fold enrichment (6-mer frequency, TF over GST control) | 1.26 fold enrichment (6-mer frequency, TF over GST control)
